Assay results as given in PubChem BioAssay AID1159580 (chemical genetic matrix, 2015).
Several values for one entry are separate records, joined by “and”; a condition that tells them apart may be missing. Identical values can stand only once. Screen size: about 5,500 compounds; about 2,000 (36%) were called active. About 18% were inconclusive and are not listed. Cut-off read from the data, not from the text of the source: active = normalized growth mostly below about 0.91 (no sharp cut-off); inconclusive = no clear call, values can overlap the other calls; inactive = mostly above about 0.92. The list shows a part of the results.

Assay: chemical genetic growth profiling, strain panel (AID 1159580);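 note: tested at 20 µM; growth read once vehicle control cultures reached saturation at 30 °C; 1 = growth at the plate median or of vehicle wells; lower values mean less growth of the strain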
Conditions: growth OD

Measured: normalized growth

CCN(CC)CCNC(=O)c1cc(Cl)c(N)cc1OC
inactive: S. cerevisiae deletion strains, locus YJR075W, strain HOC1, active compounds read low 0.998 | S. cerevisiae deletion strains, locus YKL009W, strain mrt4, active compounds read low 1.01 | S. cerevisiae deletion strains, locus YKL068W, active compounds read low 1.01 | S. cerevisiae deletion strains, locus YKL085W, strain MDH1 (second series), active compounds read low 1 | S. cerevisiae deletion strains, locus YKL085W, strain MDH1, active compounds read low 1 | S. cerevisiae deletion strains, locus YKL160W, strain elf1, active compounds read low 0.97 | S. cerevisiae deletion strains, locus YKL190W, strain CNB1, active compounds read low 1.02 | S. cerevisiae deletion strains, locus YKR001C, strain vps1, active compounds read low 1 | S. cerevisiae deletion strains, locus YKR026C, strain gcn3, active compounds read low 0.996 | S. cerevisiae deletion strains, locus YKR091W, strain srl3, active compounds read low 0.972 | S. cerevisiae deletion strains, locus YLL001W, strain dnm1, active compounds read low 0.921 | S. cerevisiae deletion strains, locus YLL026W, active compounds read low 0.977 | S. cerevisiae deletion strains, locus YLL041C, strain sdh2, active compounds read low 0.991 | S. cerevisiae deletion strains, locus YLR027C, strain aat2, active compounds read low 0.983 | S. cerevisiae deletion strains, locus YLR039C, strain RIC1, active compounds read low 0.996 | S. cerevisiae deletion strains, locus YLR058C, strain SHM2, active compounds read low 1.01 | S. cerevisiae deletion strains, locus YLR102C, strain apc9, active compounds read low 0.992 | S. cerevisiae deletion strains, locus YLR113W, strain HOG1, active compounds read low 1.06 | S. cerevisiae deletion strains, locus YLR221C, strain rsa3, active compounds read low 0.961 | S. cerevisiae deletion strains, locus YLR258W, strain gsy2, active compounds read low 0.997 | S. cerevisiae deletion strains, locus YLR262C, strain YPT6 (second series), active compounds read low 0.977 | S. cerevisiae deletion strains, locus YLR262C, strain YPT6, active compounds read low 1.05 | S. cerevisiae deletion strains, locus YLR268W, strain sec22, active compounds read low 0.963 | S. cerevisiae deletion strains, locus YLR320W, strain mms22, active compounds read low 0.962 | S. cerevisiae deletion strains, locus YLR330W, strain CHS5, active compounds read low 1 | S. cerevisiae deletion strains, locus YLR342W, strain FKS1 (second series), active compounds read low 0.995 | S. cerevisiae deletion strains, locus YLR342W, strain FKS1, active compounds read low 0.983 | S. cerevisiae deletion strains, locus YLR357W, strain rsc2, active compounds read low 0.965 | S. cerevisiae deletion strains, locus YLR370C, strain arc18, active compounds read low 0.973 | S. cerevisiae deletion strains, locus YLR371W, strain rom2, active compounds read low 0.995 | S. cerevisiae deletion strains, locus YLR384C, strain iki3, active compounds read low 0.976 | S. cerevisiae deletion strains, locus YLR418C, strain cdc73, active compounds read low 0.976 | S. cerevisiae deletion strains, locus YML016C, strain PPZ1, active compounds read low 1.01 | S. cerevisiae deletion strains, locus YML032C, strain rad52, active compounds read low 0.987 | S. cerevisiae deletion strains, locus YML120C, strain ndi1, active compounds read low 0.945 | S. cerevisiae deletion strains, locus YML124C, strain tub3, active compounds read low 1 | S. cerevisiae deletion strains, locus YMR058W, strain fet3, active compounds read low 0.983 | S. cerevisiae deletion strains, locus YMR078C, strain ctf18, active compounds read low 0.994 | S. cerevisiae deletion strains, locus YMR125W, strain sto1, active compounds read low 0.951 | S. cerevisiae deletion strains, locus YMR129W, active compounds read low 0.995 | S. cerevisiae deletion strains, locus YMR205C, strain PFK2, active compounds read low 0.954 | S. cerevisiae deletion strains, locus YMR223W, strain ubp8, active compounds read low 0.997 | S. cerevisiae deletion strains, locus YMR231W, strain pep5, active compounds read low 0.992 | S. cerevisiae deletion strains, locus YMR263W, strain SAP30, active compounds read low 1.01 and 1 | S. cerevisiae deletion strains, locus YMR307W, strain GAS1, active compounds read low 1.01 | S. cerevisiae deletion strains, locus YNL067W, strain RPL9B, active compounds read low 1 | S. cerevisiae deletion strains, locus YNL071W, strain lat1, active compounds read low 0.984 | S. cerevisiae deletion strains, locus YNL128W, strain TEP1, active compounds read low 1.03 | S. cerevisiae deletion strains, locus YNL153C, strain GIM3, active compounds read low 0.996 and 0.998 | S. cerevisiae deletion strains, locus YNL175C, strain NOP13, active compounds read low 1 | S. cerevisiae deletion strains, locus YNL183C, strain NPR1, active compounds read low 0.991 | S. cerevisiae deletion strains, locus YNL197C, strain WHI3, active compounds read low 1.02 | S. cerevisiae deletion strains, locus YNL209W, strain ssb2, active compounds read low 0.974 | S. cerevisiae deletion strains, locus YNL224C, strain SQS1, active compounds read low 1.01 | S. cerevisiae deletion strains, locus YNL233W, strain BNI4, active compounds read low 1 | S. cerevisiae deletion strains, locus YNL248C, strain rpa49, active compounds read low 0.983 | S. cerevisiae deletion strains, locus YNL250W, strain rad50, active compounds read low 0.992 | S. cerevisiae deletion strains, locus YNL271C, strain bni1, active compounds read low 1 | S. cerevisiae deletion strains, locus YNL298W, strain CLA4, active compounds read low 1 | S. cerevisiae deletion strains, locus YNL307C, strain MCK1, active compounds read low 0.992 | S. cerevisiae deletion strains, locus YNL322C, strain KRE1 (second series), active compounds read low 0.973 | S. cerevisiae deletion strains, locus YNL322C, strain KRE1, active compounds read low 1.01 | S. cerevisiae deletion strains, locus YNR049C, strain mso1, active compounds read low 0.962 | S. cerevisiae deletion strains, locus YNR052C, strain pop2, active compounds read low 1.01 | S. cerevisiae deletion strains, locus YOL006C, strain TOP1, active compounds read low 1.03 | S. cerevisiae deletion strains, locus YOL012C, strain htz1 1.1 | S. cerevisiae deletion strains, locus YOL147C, strain pex11, active compounds read low 0.995 | S. cerevisiae deletion strains, locus YOR001W, strain rrp6, active compounds read low 1 | S. cerevisiae deletion strains, locus YOR061W, strain CKA2, active compounds read low 1 | S. cerevisiae deletion strains, locus YOR069W, strain VPS5, active compounds read low 1.01 | S. cerevisiae deletion strains, locus YOR070C, strain gyp1, active compounds read low 0.992 | S. cerevisiae deletion strains, locus YOR080W, strain dia2, active compounds read low 0.987 | S. cerevisiae deletion strains, locus YOR083W, strain WHI5 (second series), active compounds read low 0.999 | S. cerevisiae deletion strains, locus YOR083W, strain WHI5, active compounds read low 0.964 | S. cerevisiae deletion strains, locus YOR106W, strain vam3, active compounds read low 0.932 | S. cerevisiae deletion strains, locus YOR136W, strain idh2, active compounds read low 0.994 | S. cerevisiae deletion strains, locus YOR144C, strain elg1, active compounds read low 1 | S. cerevisiae deletion strains, locus YOR184W, strain ser1, active compounds read low 0.986 | S. cerevisiae deletion strains, locus YOR231W, strain MKK1, active compounds read low 1.05 | S. cerevisiae deletion strains, locus YOR265W, strain rbl2, active compounds read low 0.993 | S. cerevisiae deletion strains, locus YOR270C, strain vph1, active compounds read low 0.947 | S. cerevisiae deletion strains, locus YOR290C, strain snf2, active compounds read low 0.909 | S. cerevisiae deletion strains, locus YOR316C, strain cot1, active compounds read low 0.991 | S. cerevisiae deletion strains, locus YPL051W, strain arl3, active compounds read low 0.998 | S. cerevisiae deletion strains, locus YPL055C, strain LGE1, active compounds read low 1.02 and 1 | S. cerevisiae deletion strains, locus YPL078C, strain atp4, active compounds read low 0.975 | S. cerevisiae deletion strains, locus YPL106C, strain sse1, active compounds read low 0.971 | S. cerevisiae deletion strains, locus YPL240C, strain hsp82, active compounds read low 0.98 | S. cerevisiae deletion strains, locus YPL241C, strain CIN2, active compounds read low 1.01 | S. cerevisiae deletion strains, locus YPL256C, strain CLN2, active compounds read low 1.13 | S. cerevisiae deletion strains, locus YPR119W, strain clb2, active compounds read low 0.987 | S. cerevisiae deletion strains, locus YPR141C, strain kar3, active compounds read low 0.993 | S. cerevisiae deletion strains, locus YPR163C, strain tif3, active compounds read low 0.99 | S. cerevisiae deletion strains, locus YPR167C, strain met16, active compounds read low 0.992 | S. cerevisiae deletion strains, strain wtn01, active compounds read low 0.982 | S. cerevisiae strains, strain wild type, active compounds read low 1.01
